From PubChem
A selection: hits, their analogues and other compounds. The true share with any hit is near 3.9%.
Casp6 inh = inhibitors of human caspase-6 | 0.53% of 350,000 active | purified caspase-6, Z-VEID-R110 cleavage fluorescence | inhibition, % at 12.5 µM | P55212;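 active = mean inhibition across replicates at least about 35%, with every replicate also reaching that limit, limit read from the data; inconclusive = only one of the two criteria met; inactive = neither criterion met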;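 note: 0% = median of neutral control wells and 100% = no fluorescence left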
Target sequence (P55212 24-179 limits assumed): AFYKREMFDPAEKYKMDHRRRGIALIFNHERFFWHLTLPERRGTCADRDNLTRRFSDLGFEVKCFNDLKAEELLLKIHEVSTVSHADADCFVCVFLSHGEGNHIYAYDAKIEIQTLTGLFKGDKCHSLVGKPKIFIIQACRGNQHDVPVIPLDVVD
Target sequence (P55212 194-293 limits assumed): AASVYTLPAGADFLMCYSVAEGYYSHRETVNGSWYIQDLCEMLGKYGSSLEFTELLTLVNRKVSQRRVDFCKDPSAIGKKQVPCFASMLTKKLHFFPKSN
CDK5 inh = inhibitors of human CDK5/p35 kinase | Q00535+Q15078 | Recombinant CDK5/p35, ADP-Glo luminescence, 60 min | inhibition, % at 10 µM | 0.01% of 330,000 active;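 active = highest replicate inhibition of at least 50% and at least 75% of replicates reaching 50%; inconclusive = only one of the two criteria met; inactive = both criteria failed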;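 note: plate controls were DMSO neutral control for no effect and GW8510 at 10 µM for full effect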
Glyco luc inh = blocks N-linked glycosylation in D54 reporter cells. D54 ERlucT glycosylation luciferase reporter, 24 h; percent of 100 nM tunicamycin response. reporter increase, % at 12.5 µM. 0.23% of 360,000 active;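 active = mean luciferase reporter signal, scaled so untreated is 0 and the glycosylation-blocking control 100, at or above a set limit in every replicate; inconclusive = mean reaches the limit but not every replicate does; inactive = mean below the limit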;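 note: luciferase carries N-glycosylation sites so blocking glycosylation raises the light; 0% = median of neutral control wells and 100% = median of 100 nM tunicamycin wells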
NSD2 inh = NSD2 (human) methyltransferase inhibition; inhibition, % at 12.5 µM; NSD2 peptide methylation, AlphaScreen, 120 min; 0.54% of 310,000 active; O96028; in the data active = inhibition above about 50%
SUMO Mot1 rescue = blocks SUMOylation pathway, rescuing yeast Mot1-301 growth. 1% of 320,000 active. S. cerevisiae Mot1-301 growth rescue, ATP luminescence, 38.5C; percent above DMSO median, 100 means doubled. growth rescue, % at 18.8 µM;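 active = every valid replicate shows activation above 250% relative to neutral control wells; inactive = the rest, any valid replicate at or below 250%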;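 note: OY570 slx delta 5 strain wells were the positive control but not used for scaling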
ALR inh = inhibitors of human sulfhydryl oxidase ALR; inhibition, % (no concentration beside the values); purified ALR, DTT oxidation, H2O2 HRP-luminol luminescence; 3.8% of 290,000 active; AID 485317;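 active = mean replicate inhibition above about 79%, with every replicate also reaching it, limit read from the data; inconclusive = only one of the two criteria met; inactive = mean below limit and not every replicate reaching it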
Target sequence (P55789 whole entry, looked up): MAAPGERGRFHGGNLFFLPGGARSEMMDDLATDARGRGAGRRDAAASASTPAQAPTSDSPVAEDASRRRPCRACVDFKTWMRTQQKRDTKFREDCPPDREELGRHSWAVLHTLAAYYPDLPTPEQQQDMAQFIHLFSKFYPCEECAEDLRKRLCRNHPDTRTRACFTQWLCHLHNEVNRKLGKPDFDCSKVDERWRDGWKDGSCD
An asterisk follows results filed as active; ? = inconclusive; · = no result given.

SMILES	Casp6 inh	CDK5 inh	Glyco luc inh	NSD2 inh	SUMO Mot1 rescue	ALR inh
O=C(CCc1ccccc1)N/N=C/c1cccc(O)c1	-1	0	0	-1	·	34
CCCNC(=O)[C@@H]1[C@@H](CO)[C@@H]2Cn3c(cccc3=O)[C@H]1N2Cc1cc(F)ccc1F	3	·	·	·	·	·
C[C@@H]1CN([C@@H](C)CO)C(=O)c2cc(NC(=O)CCCCCC(=O)Nc3ccccc3N)ccc2O[C@H]1CN(C)C(=O)Nc1cccc2ccccc12	-1	·	·	·	·	·
COc1ccc2nc(C)cc(Nc3ccc(N4CCOCC4)cc3)c2c1	·	0	49*	22	2	16
CN1c2ccc(Br)cc2[C@H]2[C@H](CCN2C(=O)C2CCCC2)[C@@H]1CO	-3	·	·	·	·	·
Cc1ccc(NC(NC(=O)c2cccnc2)C(Cl)(Cl)Cl)cc1 (configuration not stated)	-3	-2	1	2	-9	99*
CC(=O)Nc1ccc2c(c1)ncn2-c1ccccc1	0	0	-2	-3	-8	-33
Cc1cc(C(=O)c2cccs2)c(N)s1	7	0	4	5	70	99*
CCOC(=O)/C(=C\c1cccnc1)C(=O)c1cc(C(C)=O)c(Nc2ccccc2)s1	·	1	-20	·	·	9
CCN(CC)c1ccc(NC(=O)COC(=O)CSc2ccc(Br)cc2C)cc1	-4	0	-2	1	12	99*
C[C@H]1CCCCO[C@@H](CN(C)C(=O)Nc2ccc(F)cc2)[C@@H](C)CN([C@@H](C)CO)C(=O)c2cc(NC(=O)c3ccncc3)ccc2O1	-1	·	·	·	·	·
C=CCn1c(SCC(=O)Nc2nc(C)cs2)nnc1C(CO)NC(=O)c1ccccc1 (configuration not stated)	·	0	2	·	1	85*
Cn1cc(C(c2ccccc2OCC(=O)O)c2cn(C)c3ccccc23)c2ccccc21	4	-1	2	14	-16	99*
CSc1cccc(NC(=S)N(CCN(C)C)C(C)c2ccncc2)c1 (configuration not stated)	-6	0	-2	4	318*	-5
CCNC(=O)NC(=O)CSc1ccccc1F	·	3	-1	-2	-14	-3
O=C1NC(=S)S/C1=C\c1ccc(SCc2ccccc2)o1	·	-1	0	19	6	-1
CCOP(=O)(OCC)C(Nc1ccccc1)c1cc(OC)ccc1OC (configuration not stated)	1	0	-4	·	-3	65
NNC(=O)c1ccc(COc2cccc3cccnc23)cc1	-2	-4	1	2	49	98*
N#CCC(=O)Nc1ccc(C(=O)OCC(=O)NC(=O)NCc2ccco2)cc1	-2	-1	2	-5	28	98*
O=C(/C=C/c1ccco1)Oc1cccc2cccnc12	13	1	1	-1	15	4
CCC(=O)N1CCC2(CC1)CN(Cc1ccccc1Cl)[C@H](CO)c1c2c2ccc(OC)cc2n1C	-3	·	·	·	·	·
Nc1nnc(N2CCc3ccccc32)s1	0	-1	2	·	0	99*
CN(C)CCNC(=O)c1cccc2nc3c(ccc4ccccc43)nc12	-27	0	56*	22	·	·
Cc1cccc(NC(=S)NNC(=O)c2ccc(O)cc2O)c1C	4	1	0	1	512	99*
O=C(Cn1cncn1)c1ccccc1Br	0	0	0	3	357*	·
SMILES	Casp6 inh	CDK5 inh	Glyco luc inh	NSD2 inh	SUMO Mot1 rescue	ALR inh
COc1ccc(/C=N/n2c(-c3n[nH]c4c3CCC4)n[nH]c2=S)cc1	3	0	3	2	4	?
Cc1noc(C)c1S(=O)(=O)Nc1ccc2c(c1)C(=O)N([C@@H](C)CO)C[C@@H](C)[C@H](CN(C)Cc1ccc3c(c1)OCO3)OCCCC[C@@H](C)O2	-2	·	·	·	·	·
C[C@@H]1CCCCO[C@H](CN(C)C)[C@@H](C)CN([C@@H](C)CO)C(=O)c2cc(NS(=O)(=O)c3ccccc3)ccc2O1	-1	·	·	·	·	·
CNC(=O)C[C@@H]1CC[C@@H]2[C@@H](COc3ccc(NC(=O)c4ccccc4Cl)cc3C(=O)N2C)O1	-1	·	·	·	·	·
CCc1ccc(OCC(=O)N/N=C\c2ccco2)c([N+](=O)[O-])c1	4	1	-3	3	7	96*
Cc1cc(C(=O)Nc2cccc3c2O[C@@H](CN(C)Cc2ccncc2)[C@H](C)CN([C@@H](C)CO)C3=O)n(C)n1	0	·	·	·	·	·
COc1ccc(O)c(C(c2c(C)[nH][nH]c2=O)c2c(C)[nH][nH]c2=O)c1	72*	3	15	·	6	-10
N#CCSc1nc2c(cc1C#N)CCCCCC2	·	3	0	-3	145	-11
Nc1ccc(S(=O)(=O)Nc2ccc(C(=O)c3ccccc3)cc2)cc1	-1	1	-4	2	124	-6
O=C1CCCCN1CCC(=O)N1CCCC(N2CCN(c3ccccc3)CC2)C1 (configuration not stated)	2	2	1	·	-8	93*
O=S(=O)(c1ccc(F)cc1)N1CCCCN2[C@H](CO)[C@H](c3ccc(-c4ccccc4)cc3)[C@H]2C1	0	·	·	·	·	·
Cc1ccc2c(c1)c1c3n2CCN(C(=O)CN2CCN(C)CC2)C3CCC1 (configuration not stated)	·	0	-2	0	11	91*
OC[C@@H]1[C@@H](c2ccccc2)C2(CN(CCC(F)(F)F)C2)N1Cc1cccnc1	-3	·	·	·	·	·
CCn1c(C)nc2cc(C(=O)NNC(=S)Nc3ccc(F)cc3)ccc21	2	1	-1	1	6	65
CCC(C)(C)NC(=O)CSc1nc(Cc2ccccc2)nc2ccccc12	-2	0	-3	0	-5	53
Cn1c(SCC(=O)Nc2cccc(F)c2)nc2c(c1=O)SCC2	-1	-1	-1	·	44	94*
COc1ccc(N2CCN(C(=O)CCC(=O)NNc3nc4ccccc4c4nc(C)nn34)CC2)cc1	-2	0	-2	1	2	99*
C[C@@H]1CN([C@@H](C)CO)C(=O)c2cc(NC(=O)C3CC3)ccc2O[C@H]1CN(C)Cc1ccc(Cl)c(Cl)c1	-1	·	·	·	·	·
C[C@@H]1CN([C@@H](C)CO)C(=O)c2cc(-c3cccnc3)cnc2O[C@@H]1CN(C)C(=O)Nc1ccccc1	-4	·	·	·	·	·
CCCc1cc(=O)[nH]c(Nc2ccc(O)cc2)n1	·	1	10	-5	-5	99*
CN=c1scc(C)n1/N=C/c1ccc(O)c(O)c1O	·	1	-1	25	332	100*
O=C(Cc1cccs1)Nc1ccc(-c2nc3ccccc3[nH]2)cc1	·	0	33*	-1	431	1
O=C(CNC(=O)c1ccco1)N=Nc1c(O)n(CCc2ccccc2)c2ccccc12	1	0	34*	5	-3	·
CCOc1ccc2nc(SCC(=O)Nc3cccc(S(=O)(=O)NC4=NCCCCC4)c3)[nH]c2c1	1	1	0	6	10	92*
